# From article PMC11024108
# Assays:
# [1] = target: Cytochrome c oxidase subunit 6C (UniProt P09669); test: cross-link between two proteins; cross-linking mass spectrometry
# [2] = target: Solute carrier family 25 member 3 (UniProt Q00325); test: co-fractionation; co-fractionation; cross-linking mass spectrometry
# [3] = target: MICOS complex subunit MIC60 (UniProt Q16891); test: cross-link between two proteins; cross-linking mass spectrometry
# [4] = target: Cytochrome b-c1 complex subunit 1, mitochondrial (UniProt P31930); test: co-fractionation; co-fractionation; cross-linking mass spectrometry
# [5] = target: Cytochrome b-c1 complex subunit 2, mitochondrial (UniProt P22695); test: as above
# Sequence of Cytochrome b-c1 complex subunit 2, mitochondrial (P22695 whole entry, one chain of several): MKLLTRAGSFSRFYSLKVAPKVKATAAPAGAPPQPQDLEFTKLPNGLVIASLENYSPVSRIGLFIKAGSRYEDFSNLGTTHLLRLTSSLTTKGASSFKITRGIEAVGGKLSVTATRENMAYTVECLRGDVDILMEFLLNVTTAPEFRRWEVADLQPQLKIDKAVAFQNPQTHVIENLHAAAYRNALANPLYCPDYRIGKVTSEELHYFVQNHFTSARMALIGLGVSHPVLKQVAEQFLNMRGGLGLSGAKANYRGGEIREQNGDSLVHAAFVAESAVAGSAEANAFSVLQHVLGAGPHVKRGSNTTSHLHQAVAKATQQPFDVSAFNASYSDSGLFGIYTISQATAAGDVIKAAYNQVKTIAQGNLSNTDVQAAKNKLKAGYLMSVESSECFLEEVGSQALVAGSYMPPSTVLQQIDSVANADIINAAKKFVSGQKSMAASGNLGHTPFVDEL
# [6] = target: Electron transfer flavoprotein subunit beta (UniProt P38117); test: as above
# [7] = target: Propionyl-CoA carboxylase beta chain, mitochondrial (UniProt P05166); test: as above
# [8] = target: AP-1 complex subunit beta-1 (UniProt Q10567); test: cross-link between two proteins; co-fractionation; cross-linking mass spectrometry
# [9] = target: AP-2 complex subunit beta (UniProt P63010); test: as above
# Sequence of AP-2 complex subunit beta (P63010 whole entry, one chain of several): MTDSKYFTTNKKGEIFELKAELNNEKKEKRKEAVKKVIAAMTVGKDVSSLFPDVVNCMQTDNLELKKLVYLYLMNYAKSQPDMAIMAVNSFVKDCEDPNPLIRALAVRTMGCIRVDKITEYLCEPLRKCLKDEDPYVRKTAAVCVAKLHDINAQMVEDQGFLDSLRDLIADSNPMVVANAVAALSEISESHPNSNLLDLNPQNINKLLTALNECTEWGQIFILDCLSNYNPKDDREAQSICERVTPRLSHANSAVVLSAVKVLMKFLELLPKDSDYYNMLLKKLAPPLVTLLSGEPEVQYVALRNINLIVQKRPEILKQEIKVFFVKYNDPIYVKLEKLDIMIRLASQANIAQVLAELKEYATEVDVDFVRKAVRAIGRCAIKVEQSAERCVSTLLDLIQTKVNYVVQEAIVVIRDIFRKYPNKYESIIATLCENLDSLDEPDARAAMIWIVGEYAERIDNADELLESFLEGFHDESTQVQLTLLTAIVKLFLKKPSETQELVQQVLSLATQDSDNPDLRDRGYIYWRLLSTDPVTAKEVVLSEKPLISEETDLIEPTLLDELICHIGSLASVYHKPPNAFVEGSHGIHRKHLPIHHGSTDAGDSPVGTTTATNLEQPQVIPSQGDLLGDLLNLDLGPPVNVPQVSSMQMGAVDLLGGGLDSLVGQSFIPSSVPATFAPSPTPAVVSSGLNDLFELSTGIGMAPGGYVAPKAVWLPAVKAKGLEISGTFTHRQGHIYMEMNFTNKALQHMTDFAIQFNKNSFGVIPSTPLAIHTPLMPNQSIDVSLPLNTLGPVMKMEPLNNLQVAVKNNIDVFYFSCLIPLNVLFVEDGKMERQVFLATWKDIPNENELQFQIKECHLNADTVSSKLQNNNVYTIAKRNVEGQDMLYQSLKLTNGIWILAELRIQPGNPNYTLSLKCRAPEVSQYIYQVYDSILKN
# [10] = target: BLOC-1-related complex subunit 7 (UniProt Q96B45); test: as above
# [11] = target: Pyruvate dehydrogenase E1 component subunit beta, mitochondrial (UniProt P11177); test: as above
# [12] = target: Ras-related protein Rab-11B (UniProt Q15907); test: as above
# [13] = target: Ras-related protein Rab-1B (UniProt Q9H0U4); test: as above
# Sequence of Ras-related protein Rab-1B (Q9H0U4 whole entry, the tested form may be a part): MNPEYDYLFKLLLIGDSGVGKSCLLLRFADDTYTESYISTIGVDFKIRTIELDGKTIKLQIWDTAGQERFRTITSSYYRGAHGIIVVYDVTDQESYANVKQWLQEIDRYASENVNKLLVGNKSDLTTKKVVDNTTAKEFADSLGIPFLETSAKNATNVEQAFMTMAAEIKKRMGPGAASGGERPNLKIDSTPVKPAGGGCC
# [14] = target: ATPase family AAA domain-containing protein 3A (UniProt Q9NVI7); test: cross-link between two proteins; affinity purification or IP with mass spectrometry; cross-linking mass spectrometry
# [15] = target: Cytochrome c oxidase assembly factor 4 homolog, mitochondrial (UniProt Q9NYJ1); test: as above
# [16] = target: MICOS complex subunit MIC19 (UniProt Q9NX63); test: as above
# [17] = target: MICOS complex subunit MIC25 (UniProt Q9BRQ6); test: as above
# [18] = target: Serine/threonine-protein phosphatase PGAM5, mitochondrial (UniProt Q96HS1); test: as above
# Sequence of Serine/threonine-protein phosphatase PGAM5, mitochondrial (Q96HS1 whole entry): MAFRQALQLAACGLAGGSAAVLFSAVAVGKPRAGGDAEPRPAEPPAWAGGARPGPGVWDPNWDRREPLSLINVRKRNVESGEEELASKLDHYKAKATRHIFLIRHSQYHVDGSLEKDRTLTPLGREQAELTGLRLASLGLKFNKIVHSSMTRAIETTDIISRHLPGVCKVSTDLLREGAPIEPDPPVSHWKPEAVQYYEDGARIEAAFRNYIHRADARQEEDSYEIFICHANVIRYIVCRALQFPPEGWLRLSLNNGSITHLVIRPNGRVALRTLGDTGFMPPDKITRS
# [19] = target: TIM double twin CX3C motif protein (UniProt Q96C01); test: as above
# Sequence of TIM double twin CX3C motif protein (Q96C01 whole entry): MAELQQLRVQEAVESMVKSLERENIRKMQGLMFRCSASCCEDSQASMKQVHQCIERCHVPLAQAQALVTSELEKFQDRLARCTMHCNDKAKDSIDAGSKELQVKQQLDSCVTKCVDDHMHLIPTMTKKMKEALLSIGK
# [20] = target: Endoplasmic reticulum membrane protein complex subunit 7 (UniProt Q9NPA0); test: as above
# [21] = target: Thioredoxin-related transmembrane protein 1 (UniProt Q9H3N1); test: as above
# Sequence of Thioredoxin-related transmembrane protein 1 (Q9H3N1 whole entry): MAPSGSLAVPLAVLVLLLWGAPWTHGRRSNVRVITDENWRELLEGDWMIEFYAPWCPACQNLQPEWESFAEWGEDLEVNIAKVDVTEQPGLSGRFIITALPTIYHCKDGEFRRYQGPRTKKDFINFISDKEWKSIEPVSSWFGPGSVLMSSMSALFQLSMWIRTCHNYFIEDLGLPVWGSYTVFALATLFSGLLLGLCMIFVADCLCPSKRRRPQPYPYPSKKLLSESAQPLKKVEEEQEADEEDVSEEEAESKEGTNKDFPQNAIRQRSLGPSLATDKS
# [22] = target: Endoplasmic reticulum resident protein 29 (UniProt P30040); test: as above
# [23] = target: Leucine-rich repeat-containing protein 59 (UniProt Q96AG4); test: as above
# [24] = target: Transmembrane emp24 domain-containing protein 9 (UniProt Q9BVK6); test: as above
# Sequence of Transmembrane emp24 domain-containing protein 9 (Q9BVK6 whole entry, the tested form may be a part): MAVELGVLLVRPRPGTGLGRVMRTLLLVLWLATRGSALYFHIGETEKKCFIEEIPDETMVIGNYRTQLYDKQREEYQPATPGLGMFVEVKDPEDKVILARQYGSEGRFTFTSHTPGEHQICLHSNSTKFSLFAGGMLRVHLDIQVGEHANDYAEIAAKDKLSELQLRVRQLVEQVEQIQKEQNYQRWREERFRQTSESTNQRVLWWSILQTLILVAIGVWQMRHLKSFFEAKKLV
# [25] = target: Large ribosomal subunit protein bL12m (UniProt P52815); test: as above
# [26] = target: Mitochondrial import inner membrane translocase subunit Tim29 (UniProt Q9BSF4); test: as above
# Syntaxin-8 = Syntaxin-8 (UniProt Q9UNK0); test: as above
# [27] = target: Bifunctional glutamate/proline--tRNA ligase (UniProt Q8CGC7); test: cross-link between two proteins; cross-linking mass spectrometry
# [28] = target: AP-3 complex subunit mu-1 (UniProt Q9Y2T2); test: as above
# [29] = target: ATP synthase F(1) complex subunit alpha, mitochondrial (UniProt P25705); test: as above
# [30] = target: BOS complex subunit NOMO2 (UniProt Q5JPE7); test: as above
# [31] = target: 3-hydroxyisobutyryl-CoA hydrolase, mitochondrial (UniProt Q6NVY1); test: as above
# Annexin A11 = Annexin A11 (UniProt P50995); test: as above
# Amphiphysin = Amphiphysin (UniProt Q7TQF7); test: as above
# Sequence of Amphiphysin (Q7TQF7 whole entry): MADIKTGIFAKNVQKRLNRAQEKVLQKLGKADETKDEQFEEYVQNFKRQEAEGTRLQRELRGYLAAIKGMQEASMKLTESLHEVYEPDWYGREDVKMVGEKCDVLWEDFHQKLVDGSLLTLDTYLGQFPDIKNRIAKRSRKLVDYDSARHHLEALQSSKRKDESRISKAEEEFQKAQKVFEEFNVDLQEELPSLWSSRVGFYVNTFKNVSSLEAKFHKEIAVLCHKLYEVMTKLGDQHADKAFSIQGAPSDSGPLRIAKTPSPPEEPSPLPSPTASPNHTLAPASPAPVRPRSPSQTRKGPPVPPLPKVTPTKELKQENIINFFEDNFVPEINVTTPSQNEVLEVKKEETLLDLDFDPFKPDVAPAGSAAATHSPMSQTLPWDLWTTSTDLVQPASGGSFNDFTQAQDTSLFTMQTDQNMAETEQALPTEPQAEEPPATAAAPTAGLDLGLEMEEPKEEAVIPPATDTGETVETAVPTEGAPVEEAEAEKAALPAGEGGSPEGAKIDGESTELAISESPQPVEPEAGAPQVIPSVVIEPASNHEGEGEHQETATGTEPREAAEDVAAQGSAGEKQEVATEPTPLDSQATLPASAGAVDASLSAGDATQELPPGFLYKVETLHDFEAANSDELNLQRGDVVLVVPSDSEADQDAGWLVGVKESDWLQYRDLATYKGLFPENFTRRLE
# [32] = target: ATP-dependent 6-phosphofructokinase, platelet type (UniProt Q9WUA3); test: as above
# [33] = target: AP-2 complex subunit beta (UniProt P63010); test: as above
# AP-2 complex subunit mu = AP-2 complex subunit mu (UniProt Q96CW1); test: as above
# Sequence of AP-2 complex subunit mu (Q96CW1 whole entry, one chain of several): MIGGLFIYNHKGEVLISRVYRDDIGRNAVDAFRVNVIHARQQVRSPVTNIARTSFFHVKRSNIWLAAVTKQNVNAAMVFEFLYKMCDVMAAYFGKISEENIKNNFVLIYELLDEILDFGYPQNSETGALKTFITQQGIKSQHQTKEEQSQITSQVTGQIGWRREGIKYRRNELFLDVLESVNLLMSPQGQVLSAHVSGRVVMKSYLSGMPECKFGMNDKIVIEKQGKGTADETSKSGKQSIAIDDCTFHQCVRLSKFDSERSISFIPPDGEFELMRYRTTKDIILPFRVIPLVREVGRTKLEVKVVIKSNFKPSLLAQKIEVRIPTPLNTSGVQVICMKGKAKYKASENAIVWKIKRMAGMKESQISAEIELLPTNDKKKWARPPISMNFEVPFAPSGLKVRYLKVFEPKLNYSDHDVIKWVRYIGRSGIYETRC
# [34] = target: Epidermal growth factor receptor substrate 15-like 1 (UniProt Q9UBC2); test: as above
# [35] = target: Phosphatidylinositol-binding clathrin assembly protein (UniProt Q13492); test: as above
# Sequence of Phosphatidylinositol-binding clathrin assembly protein (Q13492 whole entry): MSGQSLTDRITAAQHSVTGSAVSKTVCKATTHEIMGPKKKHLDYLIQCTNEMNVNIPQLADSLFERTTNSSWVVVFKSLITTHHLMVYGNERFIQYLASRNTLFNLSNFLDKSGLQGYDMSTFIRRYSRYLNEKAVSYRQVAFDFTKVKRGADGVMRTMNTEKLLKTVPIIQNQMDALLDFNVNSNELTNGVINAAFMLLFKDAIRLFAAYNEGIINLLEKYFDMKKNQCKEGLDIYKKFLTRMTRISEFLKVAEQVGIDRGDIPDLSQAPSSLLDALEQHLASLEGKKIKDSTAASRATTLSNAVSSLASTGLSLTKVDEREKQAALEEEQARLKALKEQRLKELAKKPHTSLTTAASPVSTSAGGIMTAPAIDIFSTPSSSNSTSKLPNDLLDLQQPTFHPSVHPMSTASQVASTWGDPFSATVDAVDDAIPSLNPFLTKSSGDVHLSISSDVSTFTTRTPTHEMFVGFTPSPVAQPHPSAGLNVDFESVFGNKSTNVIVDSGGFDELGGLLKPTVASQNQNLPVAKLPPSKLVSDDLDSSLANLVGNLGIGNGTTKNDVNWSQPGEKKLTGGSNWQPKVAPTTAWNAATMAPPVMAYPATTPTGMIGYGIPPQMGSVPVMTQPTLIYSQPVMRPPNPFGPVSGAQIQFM
# Sequence of Solute carrier family 25 member 3 (Q00325 whole entry): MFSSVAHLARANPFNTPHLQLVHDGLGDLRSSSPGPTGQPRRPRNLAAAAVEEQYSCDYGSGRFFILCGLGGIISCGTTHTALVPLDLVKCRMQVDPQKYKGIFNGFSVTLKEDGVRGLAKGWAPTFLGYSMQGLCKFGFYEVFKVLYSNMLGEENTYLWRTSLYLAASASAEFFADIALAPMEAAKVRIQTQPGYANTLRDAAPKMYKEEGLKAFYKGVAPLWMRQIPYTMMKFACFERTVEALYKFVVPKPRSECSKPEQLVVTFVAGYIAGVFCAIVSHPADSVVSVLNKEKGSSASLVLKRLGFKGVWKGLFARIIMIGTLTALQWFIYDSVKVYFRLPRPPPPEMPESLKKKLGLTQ
substance,measurement,setting,value
"ADP/ATP translocase 2, P05141",listed as a hit,[1],yes
same,listed as a hit,[2],yes
"Cytochrome c, P99999",listed as a hit,[3],yes
"Cytochrome b-c1 complex subunit 2, mitochondrial, P22695",listed as a hit,[4],yes
"Cytochrome c1, heme protein, mitochondrial, P08574",listed as a hit,[5],yes
"Electron transfer flavoprotein subunit alpha, mitochondrial, P13804",listed as a hit,[6],yes
"Propionyl-CoA carboxylase alpha chain, mitochondrial, P05165",listed as a hit,[7],yes
"AP-2 complex subunit alpha-1, O95782",listed as a hit,[8],yes
same,listed as a hit,[9],yes
"Biogenesis of lysosome-related organelles complex 1 subunit 1, P78537",listed as a hit,[10],yes
"Pyruvate dehydrogenase E1 component subunit alpha, somatic form, mitochondrial, P08559",listed as a hit,[11],yes
"Ras-related protein Rab-11A, P62491",listed as a hit,[12],yes
"Ras-related protein Rab-1A, P62820",listed as a hit,[13],yes
"Cytochrome c oxidase assembly factor 7, Q96BR5",listed as a hit,[14],yes
same,listed as a hit,[15],yes
same,listed as a hit,[16],yes
same,listed as a hit,[17],yes
same,listed as a hit,[18],yes
same,listed as a hit,[19],yes
"ER membrane protein complex subunit 1, Q8N766",listed as a hit,[20],yes
same,listed as a hit,[21],yes
"Calnexin, P27824",listed as a hit,[22],yes
same,listed as a hit,[23],yes
same,listed as a hit,[21],yes
same,listed as a hit,[24],yes
"Heterogeneous nuclear ribonucleoproteins C1/C2, P07910",listed as a hit,[25],yes
"Mitochondrial import inner membrane translocase subunit Tim10, P62072",listed as a hit,[26],yes
"Flotillin-1, O75955",listed as a hit,Syntaxin-8,yes
"Isoleucine--tRNA ligase, cytoplasmic, Q8BU30",listed as a hit,[27],yes
"AP-3 complex subunit beta-1, O00203",listed as a hit,[28],yes
"ATP synthase peripheral stalk subunit b, mitochondrial, P24539",listed as a hit,[29],yes
"BOS complex subunit NOMO3, P69849",listed as a hit,[30],yes
"Mitochondrial-processing peptidase subunit alpha, Q10713",listed as a hit,[31],yes
"Annexin A7, P20073",listed as a hit,Annexin A11,yes
"Myc box-dependent-interacting protein 1, O08539",listed as a hit,Amphiphysin,yes
"ATP-dependent 6-phosphofructokinase, muscle type, P47857",listed as a hit,[32],yes
"AP-2 complex subunit alpha-2, O94973",listed as a hit,[33],yes
same,listed as a hit,AP-2 complex subunit mu,yes
same,listed as a hit,[34],yes
same,listed as a hit,[35],yes
